Screening data from PubChem BioAssay.
CaV13 FRET inh = Primary screen for inhibitors of IQ motif and Ca2+-dependent inactivation inhibitor domain binding in CACNA1D, Förster resonance energy transfer in living cells, …; HEK cells, CFP/YFP FRET ICDI-IQ, plate reader, 10 min; percent FRET-ratio fall versus neutral wells; inhibition, % at 12.3 µM; hit rate 0.098% among 340,000;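 active = mean replicate inhibition of at least 30% and at least 1% of replicates passing that level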
PDI turbidity = PDI (human) enzyme inhibition | inhibition, % at 10 µM | hit rate 0.052% among 350,000 | P07237 | AID 588391 | PDI insulin aggregation turbidity, A650, 90 min;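 active = mean inhibition across replicates of 30% or more, whatever share of single replicates reach that level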
PvdQ acylase = blocks Pseudomonas aeruginosa PvdQ acylase activity. purified PvdQ acylase, fluorescence plate reader. inhibition, % at 10 µM. hit rate 0.063% among 340,000; in the data active = inhibition above about 30%, passing the limit was not always enough
ERp5 block = inhibitors of human ERp5; AID 651711; ERp5 insulin aggregation, absorbance 650 nm, 90 min; hit rate 0.05% among 350,000; Q15084; inhibition, % at 9.99 µM;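 active = mean replicate inhibition above about 25%, with every replicate also reaching it, limit read from the data, passing the limit was not always enough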
Large screens that a line does not name were inactive; ! = repeats disagree. Rows were chosen to be rich in hits. Some 0.2% of all compounds tested hit in one or more screens of this group.

Nc1ccc2ccc3cccc[n+]3c2c1	CaV13 FRET inh active
C[C@H](CO)N1C[C@H](C)[C@@H](CN(C)C(=O)Oc2ccc3ccccc3c2)OCc2cn(nn2)CCCC1=O	ERp5 block 54.5! (no result: PvdQ acylase)
COC(=O)[C@@H]1[C@@H](CO)[C@@H]2Cn3c(ccc(/C=C/c4ccccc4)c3=O)[C@H]1N2C(=O)C1CCC1	none (no result: CaV13 FRET inh, PDI turbidity, PvdQ acylase)
O=C(C1CC1)N1C[C@@H]2N[C@H](C1)[C@@H]2c1ccc(-c2ccncc2)cc1	none (no result: CaV13 FRET inh, PDI turbidity, PvdQ acylase)
COC(=O)[C@@H]1[C@@H](CO)[C@@H]2Cn3c(ccc(C4=CCCC4)c3=O)[C@H]1N2CC1CCCC1	none (no result: CaV13 FRET inh, PDI turbidity, PvdQ acylase)
CC(Cc1ccccc1Sc1ccccc1O)N(C)C (configuration not stated)	PDI turbidity 37.7 (no result: CaV13 FRET inh, ERp5 block)
CC(=O)C1C(=O)NC23CCCCC2C1c1ccccc1O3 (configuration not stated)	none (no result: ERp5 block)
COC(=O)[C@H]1[C@H](CO)[C@H]2Cn3c(ccc(-c4cccc(F)c4)c3=O)[C@@H]1N2C(=O)CC1CC1	none (no result: CaV13 FRET inh, PDI turbidity, PvdQ acylase)
COc1ccc(CC(C)Nc2cccc(F)c2)cc1 (configuration not stated)	PvdQ acylase 36.3
C[n+]1c(-c2ccccc2)c2cc(N)ccc2c2ccc(N)cc21	none
Cc1cc(OCC(=O)NCc2ccc(S(N)(=O)=O)cc2)c2c3c(c(=O)oc2c1)CCC3	ERp5 block 28.0
CC12CC(c3ccccc3O1)C(C(=O)OCc1ccccc1)C(=O)N2 (configuration not stated)	CaV13 FRET inh 98.9 (no result: ERp5 block)
CC1=C(O)C(=O)C=C2C1=CC=C1C2(C)CCC2(C)C3CC(C)(C(=O)O)CCC3(C)CCC12C (configuration not stated)	PDI turbidity 62.8
Cn1ncnc2c(=O)n(C)c(=O)nc1-2	PDI turbidity 174.5 (no result: CaV13 FRET inh, ERp5 block)
C=CC1CN2CCC1C[C@@H]2CO (some centres not stated)	none (no result: CaV13 FRET inh, PDI turbidity, PvdQ acylase)
COC(=O)[C@H]1[C@H](CO)[C@H]2Cn3c(ccc(C4=CCCCC4)c3=O)[C@@H]1N2C(=O)CC1CC1	none (no result: CaV13 FRET inh, PDI turbidity, PvdQ acylase)
